# Pf growth 96h: Primary qHTS for delayed death inhibitors of the malarial parasite plastid, 96 hour incubation; actives 6.9% (n = 320,000); P. falciparum luciferase reporter growth, 96 h; Potency, µM (series often up to 28.7 µM), without a hit: at the top dose activity change, negative = inhibition, usual class: inhibitors; further: potency means the concentration at half of the fitted maximal effect
#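 Two parasite generations (96 h, 37 C, 5% CO2) of compound exposure in infected erythrocytes (0.05% parasitemia, 2% hematocrit). Luciferase-reporter P. falciparum; decreased luminescence indicates inhibited growth, aimed at apicoplast-acting delayed death.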
# HCV inh: qHTS Assay for Inhibitors of Hepatitis C Virus (HCV) | Huh7.5.1 HCVcc-Cre infection, luciferase reporter, 44 h | Potency, µM (series often up to 41.8 µM), for the others: at the top dose activity change, negative = inhibition, actives largely listed as inhibitors | actives 3.4% (n = 340,000); further: potency means the concentration at half of the fitted maximal effect
#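 A cell-based infection assay in which seeded cells (1,000 per well) receive test compound after 4 h, are inoculated with HCVcc-Cre at approximately 0.5 moi, and are incubated 44 h before luminescence detection.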
# MARV entry inh: qHTS for inhibitors of binding or entry into cells for Marburg Virus; Marburg virus pseudotyped entry inhibition, cell reporter; Potency, µM (doses to about 37.8 µM), for inactives: at the highest dose activity change, negative = inhibition, actives largely listed as inhibitors; actives 1.8% (n = 300,000); AID 540276, 2011; calls by dose curve; tested in HEK293 cells; further: potency means the concentration at half of the fitted maximal effect
# HCMV antiviral: qHTS Assay for inhibitors of the human cytomegalovirus (HCMV) | HFF cells, HCMV-luciferase reporter, 72 h; stronger effect = lower value | activity change, negative = inhibition, % at 57.5 µM | actives 4.5% (n = 410,000); in the data active means activity change below about -60%; inconclusive means no clear call, values can overlap the other calls; inactive means above about -39%
#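 Compounds were evaluated in HFFs infected with an HCMV luciferase reporter virus (MOI 1 PFU/cell). Luciferase in lysates collected 72 h post infection served as the replication measure.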
# Lassa entry inh: qHTS for Inhibitors of binding or entry into cells for Lassa Virus; Lassa virus pseudotype entry inhibition, cell reporter; Potency, µM (series often up to 37.9 µM), inactives show top-dose activity change, negative = inhibition, actives largely listed as inhibitors; actives 1.2% (n = 300,000); AID 540256, 2011; calls by dose curve; tested in HEK293 cells; further: potency means the concentration at half of the fitted maximal effect; nearly all actives have a fitted effect of over 50% in size
# Pf growth 48h: Primary qHTS for delayed death inhibitors of the malarial parasite plastid, 48 hour incubation | Potency, µM (doses to about 28.7 µM), for the others: at the highest dose activity change, negative = inhibition, hits mostly inhibitors | P. falciparum luciferase growth in erythrocytes, 48 h | actives 5.9% (n = 310,000); further: potency means the concentration at half of the fitted maximal effect
#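 Cell-based growth assay: transgenic P. falciparum expressing firefly luciferase, cultured in red cells within RPMI 1640 containing 0.5% w/v Albumax, 24 mM bicarbonate and gentamycin. A drop in luciferase activity indicates inhibition.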
# Starred values were filed as active, the others as inactive; ? = inconclusive; / = no result given; [ ] = dose if it differs, or a comment. Hits are enriched below; roughly 14% of the tested compounds scored in any of these assays. Unless noted, the call rests on the fitted dose curve; in most records, active means well fitted inhibition curve with a large enough effect; inconclusive means small, poorly fitted or top-dose-only effect, or another doubt; inactive means no such curve, though single readings can be large or run the other way. On the % scale 0 is the no-effect control and ±100 the full control effect.
SMILES,Pf growth 96h,HCV inh,MARV entry inh,HCMV antiviral,Lassa entry inh,Pf growth 48h
CCOC(=O)C(C)Sc1nc2c(c(-c3cccs3)c1C#N)CCC2 (stereo not drawn),10.4µM*,?,?,-26.3,-8.3%,?
O=C(O)COc1ccccc1/C=N/NC(=O)Cc1ccccc1,10.4µM*,11.3%,/,6.1,/,-10.3%
O=[N+]([O-])c1cccc(/C=C2\CCC(/C=N/Nc3ccc4ccccc4n3)=C2N2CCOCC2)c1,0.415µM*,?,?,?,-2.0%,?
O=C(CSc1nc(-c2ccc(F)cc2)cc(C(F)(F)F)n1)NCc1ccco1,2.08µM*,-6.9%,-26.7%,-28.2,3.2%,-14.1%
Cc1ccc(C(=O)O/N=C(\N)c2ccccc2)c(Cl)c1,35.2%,?,?,?,?,15.1%
CC(NCc1cccc(Cl)c1Cl)C(O)c1ccccc1 (stereo not drawn),4.65µM*,-5.0%,?,-17.6,7.8%,9.28µM*
COc1cc(O)c(C(CCN2CCCC2)c2ccc(N(C)C)cc2)c(OC)c1 (stereo not drawn),3.29µM*,-2.4%,/,-7.3,/,2.94µM*
CC(c1nc2ccccc2c(=O)[nH]1)N(C)c1ccc2ccccc2c1 (stereo not drawn),14.7µM*,2.8%,13.9%,-16.7,-2.4%,6.57µM*
CCOC(=O)c1nn(C)c(=S)n(C)c1=O,/,5.4%,15.7%[46.1 µM],-22.9,2.9%[46.1 µM],/
O=C(CNC(=O)c1ccco1)N/N=C/c1ccc(O)cc1O,?,-0.9%,/,6.3,/,2.2%
CC(=O)Nc1ccc(S(=O)(=O)NC2(c3ccccc3)C(=O)N(C)C(=O)N(C)C2=O)cc1,/,5.0%,18.5%,-1.2,1.4%,/
O=Nc1c(O)[nH]c2ccc(Cl)c(Cl)c12,/,-9.8%,?,-3.1,3.6%[46.1 µM],/
C#CCOCCOCCOCCNc1nc(N2CCN(C(=O)Cn3cc(CCO)nn3)CC2)nc(N2CCN(C(=O)Cn3cc(CCCCN)nn3)CC2)n1,/,-10.9%[8.37 µM],/,-0.8,/,/
CCOc1ccc(S(=O)(=O)N2CN(c3cccc(C(C)=O)c3)c3nc4ccccc4nc32)cc1,/,?,-11.2%,-71.4*,?,/
O=C(OCC(=O)N1CCN(c2ccccc2)CC1)c1cc(F)c(F)cc1Cl,/,/,/,-10.5,/,/
C/C(=N/Oc1nc(C)cc(C)n1)c1ccc(Cl)cc1Cl,-11.1%,-22.9%,8.5%,-61.1*,-24.6%,-7.7%
O=C(NN1C(=O)c2ccc(-c3ccc4c(c3)C(=O)N(NC(=O)c3cccnc3)C4=O)cc2C1=O)c1cccnc1,32.5%,4.2%,-10.4%,-77.5*,19.5%[46.1 µM],39.5%
CCN(CC)C(=O)Cn1c(=O)n(CCCCCC(=O)NCc2ccc(C)cc2)c(=O)c2sccc21,/,/,15.9%[46.1 µM],-7.1,5.9%[46.1 µM],/
COc1cc(N)c(Cc2nccc3cc(OC)c(OC)cc23)cc1OC,6.57µM*,-18.6%,-15.0%[46.1 µM],1.8,?,?
Cc1ccsc1C(=O)C1CCCN(Cc2ccccc2O)C1 (stereo not drawn),1.6%,-10.4%,-7.3%[14.2 µM],0.0,-17.5%,?
CN1CCN(c2ccccc2NC(=O)c2ccc(N3CCCCC3)c([N+](=O)[O-])c2)CC1,?,?,/,-16.5,/,13.1µM*
CCn1c(SCC(=O)Nc2ccc3c(c2)OCO3)nc2c(c1=O)SC(C)C2 (stereo not drawn),?,-12.3%,/,?,/,?
CN(Cc1ccccc1)C(=O)CN1CCN(C(c2ccccc2)c2ccccc2)CC1,10.4µM*,?,?,-37.3,?,-32.6%[5.75 µM]
COc1cc(C(=O)c2ccccc2C(=O)O)c(OC)c2c1CCCC2,/,23.2%,?,13.5,12.1%,/
NC(=O)c1sc2nc3c(c(-c4ccco4)c2c1N)CCC3,13.3%,22.4µM*,-18.4%,-73.3*,-14.4%,-3.4%
SMILES,Pf growth 96h,HCV inh,MARV entry inh,HCMV antiviral,Lassa entry inh,Pf growth 48h
CCN=c1scc(-c2cccs2)n1/N=C/c1cc(OC)ccc1O,13.3%,5.01µM*,?,-95.3*,?,114.7%
CC(C)C[C@H]1COc2cc(Br)ccc2S(=O)(=O)N1Cc1cccc(Cl)c1,/,/,/,34.4,/,/
Cc1ccc2c(CN3C(=O)NC(C)(c4ccc5c(c4)OCO5)C3=O)cc(=O)oc2c1 (stereo not drawn),?,?,?,-12.3,-1.4%,4.15µM*
CC1CN(O)C2CCc3c(no[n+]3[O-])C12O (stereo not drawn),34.3%,10.1%,-1.4%,-10.0,17.3%,14.3%
O=c1[nH]c(N/N=C\c2ccc3c(c2)OCO3)nc2ccccc12,-28.6%,-8.9%,-24.8%[46.1 µM],208.1,?,-76.2%
COC(=O)c1cc2occc2n1Cc1nc(-c2ccccc2)oc1C,/,/,?,-1.1,/,/
COc1cc2c(cc1OC)[C@@]1(c3ccccc3)CCCC[C@H]1[C@@H]2NC(=O)C(F)(F)F,/,/,-2.4%[14.2 µM],/,/,/
COC(=O)C1=C(c2ccc(F)cc2OCc2ccccc2)C[C@@H]2CC[C@H]1N2C(=O)NCC1CC1,?,2.3%,/,-34.3,/,10.4µM*
COC(=O)c1ccc(CSc2nc3c([nH]c4ccccc43)c(=O)n2-c2cccc(OC)c2)o1,/,/,/,16.6,-17.0%[46.1 µM],/
Cc1cc(Oc2ccc(C)c(Cl)c2)nc(SCC(=O)c2ccccc2)n1,8.3%,?,?,-73.6*,?,-7.5%
COc1ccc(CN(C)CC(=O)Nc2ccccc2C(F)(F)F)cc1,-22.7%,1.3%,-27.8%,-31.1,?,1.9%
CCCCCCCCCCCCCCCC(O)C[N+](C)(C)CCO (stereo not drawn),/,5.6%,25.7%,?,1.3%,/
O=C(CCc1nnc2ccc(N3CCCCC3)nn12)NCC1CCN(Cc2ccc(F)cc2)CC1,10.4µM*,-6.8%,?,-11.6,-1.8%[46.1 µM],?
COc1ccccc1N1CCN(CC(=O)c2c(C)[nH]c3cc(C)ccc23)CC1,20.5%,3.0%,?,29.2,-10.0%,13.1µM*
COc1ccc(N2CCN(c3csc4ccccc4c3=O)CC2)cc1,/,/,/,0.7,?,/
COc1ccccc1-n1c(SC)nc(O)cc1=O,-0.8%,4.8%,/,28.0,/,/

# Screening results deposited in PubChem BioAssay by National Center for Advancing Translational Sciences (NCATS).
